Holding throughout (experiment): NCI-60 one-dose screen, 48 h (100 = growth as untreated, 0 = no growth, -100 = all killed)
In one experiment the test system is HCT-15 colon. The note with it: 10 µM unless noted.
The test system of a further experiment is HT29 colon. The note with it: 10 µM unless noted.
Another experiment relates to SNB-75 CNS. The note with it: 10 µM unless noted.
For a further experiment, the system named is SNB-19 CNS. The note with it: 10 µM unless noted.
In a further experiment the test system is U251 CNS. The note with it: 10 µM unless noted.
The test system of the next experiment is PC-3 prostate. The note with it: 10 µM unless noted.
Another experiment concerns SK-MEL-5 melanoma. The note with it: 10 µM unless noted.
The next experiment concerns UACC-62 melanoma. The note with it: 10 µM unless noted.
The test system of the next experiment is LOX IMVI melanoma. The note with it: 10 µM.
A further experiment deals with SK-MEL-28 melanoma. The note with it: 10 µM unless noted.
Another experiment has as its system EKVX NSCLC. The note with it: 10 µM unless noted.
In another experiment the test system is SN12C renal. The note with it: 10 µM unless noted.
The next experiment deals with UO-31 renal. The note with it: 10 µM unless noted.
The test system of the next experiment is CAKI-1 renal. The note with it: 10 µM unless noted.
The test system of the next experiment is A498 renal. The note with it: 10 µM unless noted.
A further experiment deals with MOLT-4 leukemia. The note with it: 10 µM unless noted.
A further experiment has as its system SK-MEL-2 melanoma. The note with it: 10 µM unless noted.
In a further experiment the test system is TK-10 renal. The note with it: 10 µM unless noted.
A further experiment relates to ACHN renal. The note with it: 10 µM unless noted.
The subject of another experiment is CCRF-CEM leukemia. The note with it: 10 µM unless noted.

The panel holds about 83,000 compounds, 20% with a hit somewhere; the sample as a whole holds those more often.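 Each cell line was grown in a 96-well plate and treated with one concentration of compound for 48 hours. Values below 10 were considered active.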 Unmarked numbers belong to inactive results. Calls of active or inactive are those of the source.

Turning to `N#CC1(O)CCCCC1`, the growth in the experiment with HCT-15 colon is 99.6%; in the experiment on HT29 colon, 104%; with SNB-75 CNS, 49.2%; with SNB-19 CNS, 108%; with U251 CNS it was 94.7%; in the experiment with PC-3 prostate, 95.2%. The growth was 106% in the experiment on SK-MEL-5 melanoma; 106% in the experiment with UACC-62 melanoma; 91.7% in the experiment with LOX IMVI melanoma; 109% in the experiment with SK-MEL-28 melanoma; 101% in the experiment with EKVX NSCLC; 110% in the experiment on SN12C renal. In addition, the growth with UO-31 renal was 85.6%; in the experiment with CAKI-1 renal, 92.5%; with A498 renal it was 87.9%; in the experiment with MOLT-4 leukemia, 102%.
With `COc1ccc(Br)c(C=O)c1`, the growth is 26.8% in the experiment on HCT-15 colon; 76.3% with HT29 colon; 54.8% in the experiment with SNB-75 CNS; 74.8% in the experiment on SNB-19 CNS; 39.1% with U251 CNS; 71.7% in the experiment on PC-3 prostate. Moreover, the growth was 81.8% in the experiment on SK-MEL-5 melanoma; 63.8% in the experiment on UACC-62 melanoma; 86% with SK-MEL-28 melanoma; 104% with SK-MEL-2 melanoma; 83.2% in the experiment with EKVX NSCLC; 63.9% with SN12C renal. Also, the growth was 54.1% in the experiment with UO-31 renal; 83.7% in the experiment with TK-10 renal; 88.9% in the experiment on ACHN renal; 63.9% in the experiment with CAKI-1 renal; 93.4% in the experiment on A498 renal; 2.55% (active) with CCRF-CEM leukemia. The growth in the experiment with MOLT-4 leukemia is 18.9%.
As to `O=C(Nc1c(Cl)cc(Cl)cc1Cl)ON=C1CCCCC1`, the growth is 102% in the experiment with HCT-15 colon; 104% with HT29 colon; 94.4% with SNB-75 CNS; 108% in the experiment with SNB-19 CNS; 104% with U251 CNS; 114% with PC-3 prostate. In addition, the growth in the experiment on SK-MEL-5 melanoma was 101%; in the experiment on UACC-62 melanoma, 98.7%; in the experiment with SK-MEL-28 melanoma it was 106%; with SK-MEL-2 melanoma, 107%; in the experiment with EKVX NSCLC, 105%; in the experiment on SN12C renal, 98.4%. For the same molecule, the growth in the experiment on UO-31 renal was 90.2%; with TK-10 renal, 100%; in the experiment with ACHN renal it was 102%; in the experiment on CAKI-1 renal, 97.2%; in the experiment with A498 renal it was 105%; in the experiment on CCRF-CEM leukemia it was 102%. Also, the growth in the experiment with MOLT-4 leukemia is 109%.
Turning to `Clc1ccc(-c2noc(/C=C\c3ccccc3)n2)cc1`, the growth was 95% with HCT-15 colon; 102% in the experiment on HT29 colon; 103% in the experiment with SNB-75 CNS; 102% with SNB-19 CNS; 91.2% with U251 CNS; 102% in the experiment with PC-3 prostate. Also, the growth with SK-MEL-5 melanoma is 97.6%; with UACC-62 melanoma it was 100%; in the experiment on LOX IMVI melanoma, 97.5%; in the experiment on SK-MEL-28 melanoma, 106%; in the experiment with SN12C renal it was 105%; in the experiment on UO-31 renal, 83.5%. In addition, the growth was 115% in the experiment on TK-10 renal; 98.3% in the experiment on ACHN renal; 96.1% in the experiment on CAKI-1 renal; 93.7% in the experiment with A498 renal; 92.3% in the experiment with CCRF-CEM leukemia; 98.4% with MOLT-4 leukemia.
In the case of `CC(=O)NCNC(C)=O`, the growth in the experiment with HCT-15 colon is 101%; with HT29 colon, 111%; in the experiment on SNB-75 CNS, 92.4%; with SNB-19 CNS, 107%; in the experiment on U251 CNS, 103%; with PC-3 prostate, 88.9%. Also, the growth was 102% in the experiment with SK-MEL-5 melanoma; 112% in the experiment with UACC-62 melanoma; 113% in the experiment with LOX IMVI melanoma; 107% in the experiment with SK-MEL-28 melanoma; 109% in the experiment on SN12C renal; 105% in the experiment on UO-31 renal. The growth was 115% in the experiment on TK-10 renal; 100% with ACHN renal; 102% in the experiment on CAKI-1 renal; 113% in the experiment on A498 renal; 93.3% in the experiment on CCRF-CEM leukemia; 87.9% in the experiment with MOLT-4 leukemia.
Consider `COc1nc(Nc2cccc(C(F)(F)F)c2)nc(OC)n1`, for which the growth was 103% with HCT-15 colon; 96.1% in the experiment with HT29 colon; 84.3% in the experiment with SNB-75 CNS; 101% with SNB-19 CNS; 89.4% with U251 CNS; 98.7% in the experiment with PC-3 prostate. For the same molecule, the growth was 94% with SK-MEL-5 melanoma; 103% with UACC-62 melanoma; 107% in the experiment on LOX IMVI melanoma; 109% with SK-MEL-28 melanoma; 102% with SN12C renal; 84.3% in the experiment on UO-31 renal. Also, the growth in the experiment on TK-10 renal was 111%; in the experiment with CAKI-1 renal it was 103%; in the experiment with A498 renal, 85.3%; with CCRF-CEM leukemia it was 95.5%; in the experiment with MOLT-4 leukemia, 86.4%.
Regarding `NC(=S)N/N=C/c1ccc(Cl)cc1`, the growth is 103% with HCT-15 colon; 108% with HT29 colon; 103% in the experiment with SNB-75 CNS; 107% with SNB-19 CNS; 99.7% in the experiment with U251 CNS; 99.6% in the experiment on PC-3 prostate. Further, the growth with SK-MEL-5 melanoma is 99.1%; in the experiment with UACC-62 melanoma, 109%; in the experiment on LOX IMVI melanoma, 99.1%; with SK-MEL-28 melanoma it was 107%; in the experiment on UO-31 renal it was 94.8%; with TK-10 renal, 106%. Moreover, the growth in the experiment with ACHN renal was 108%; in the experiment with A498 renal, 99.5%; with MOLT-4 leukemia, 88.4%.
Regarding `C#CCSc1nnnn1-c1ccccc1`, the growth in the experiment with HCT-15 colon is 54.1%; with HT29 colon, 96%; in the experiment on SNB-75 CNS, 73.2%; in the experiment with SNB-19 CNS it was 97.5%; with U251 CNS, 36.7%; with PC-3 prostate, 89.4%. Besides, the growth in the experiment on SK-MEL-5 melanoma is 91.1%; in the experiment with UACC-62 melanoma, 101%; in the experiment on LOX IMVI melanoma, 95.1%; with SK-MEL-28 melanoma, 100%; in the experiment on SN12C renal it was 88%; with UO-31 renal, 91.1%. Moreover, the growth in the experiment with TK-10 renal is 80.4%; in the experiment with ACHN renal, 70.2%; in the experiment with CAKI-1 renal, 78.5%; in the experiment with A498 renal, 40%; with CCRF-CEM leukemia, 83.9%; in the experiment with MOLT-4 leukemia it was 87.9%.
Consider `COc1cc(OC)c(NC(=O)C(Sc2nc(C)cc(C)c2C#N)c2ccccc2)cc1Cl` (configuration not stated), for which the growth in the experiment on HCT-15 colon was 97.7%; in the experiment with HT29 colon it was 107%; with SNB-75 CNS, 27.4%; with SNB-19 CNS, 94.1%; with U251 CNS it was 87.3%; in the experiment on PC-3 prostate, 102%. The growth was 102% with SK-MEL-5 melanoma; 94.6% in the experiment with UACC-62 melanoma; 89.6% in the experiment on LOX IMVI melanoma; 105% with SK-MEL-28 melanoma; 98.5% in the experiment on SN12C renal; 102% in the experiment on UO-31 renal. For the same molecule, the growth was 96.3% with TK-10 renal; 85.8% in the experiment with ACHN renal; 94.6% in the experiment on CAKI-1 renal; 111% in the experiment with A498 renal; 90.9% in the experiment on MOLT-4 leukemia.
